Data reported in PubChem BioAssay.
Active and inactive are the calls of the source.

Experiments:
[1] = A549 cell viability effects, profiling panel, calcein-AM fluorescence, 48 h, basal (AID 1162); settings: higher = more signal
[2] = adipocyte viability effects, profiling panel, cell-based, 3T3-L1 adipocytes, calcein-AM fluorescence, 48 h, basal (AID 1163); settings: 3T3-L1 adipocytes viability, higher = more signal
[3] = HepG2 cell viability effects, profiling panel, calcein-AM fluorescence, 48 h, basal (AID 1164); settings: higher = more signal
[4] = MM1S cell viability effects, profiling panel, calcein-AM fluorescence, 48 h, basal (AID 1165); settings: higher = more signal;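 note: viability of MM1S multiple myeloma cells under basal unstimulated conditions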
[5] = basal RPMI8226 viability, no added stimulus, profiling panel, cell-based, calcein-AM fluorescence, 48 h, PK04 Diversity Set (AID 1166); settings: RPMI8226 myeloma viability, higher = more signal;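 note: cells grown under basal conditions without added stimulus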
[6] = basal HepG2 mitochondrial membrane potential changes, profiling panel, cell-based, JC-1 fluorescence, 24 h, 100 nL compound (AID 1167); settings: higher = more signal
[7] = basal 3T3-L1 adipocyte mitochondrial potential changes, profiling panel, cell-based, JC-1 fluorescence, 3T3-L1 adipocytes, 24 h, 100 nL compound (AID 1168); settings: JC-1 mitochondrial fluorescence, higher = more signal, called active from +8 up or from −8 down
[8] = basal RPMI8226 mitochondrial membrane potential changes, profiling panel, cell-based, JC-1 fluorescence, 24 h, 100 nL compound (AID 1169); settings: RPMI8226 myeloma, JC-1 mitochondrial potential fluorescence, higher = more signal
[9] = basal MM1S mitochondrial membrane potential changes, profiling panel, cell-based, JC-1 fluorescence, 24 h, 100 nL compound (AID 1170); settings: higher = more signal
[10] = A549 lung cancer cell viability effects, profiling panel, resazurin fluorescence, 24 h, PK04 Diversity Set (AID 1171); settings: higher = more signal, called active from +8 up or from −8 down
Note: test concentration not given here.

SMILES | z-score [1] | z-score [2] | z-score [3] | z-score [4] | z-score [5] | z-score [6] | z-score [7] | z-score [8] | z-score [9] | z-score [10]
C=CCC(OC(C)=O)[C@@H]1[C@@H](N(Cc2cccc3ccccc23)C(=O)Cc2ccc(F)cc2)c2cc(OCCCO)ccc2N1C(=O)Cc1ccc2ccccc2c1 (stereo not given in full) | 0.677 | -0.399 | 0.607 | 0.853 | -0.538 | 1.72 | 0.38 (inactive) | -0.0877 | -0.24 | 0.775 (inactive)
C=CCNC(=O)[C@H]1[C@@H]2C(=O)O[C@@H](c3ccccc3)[C@@H](c3ccccc3)N2[C@@H](c2ccc(O)cc2)[C@]12C(=O)Nc1ccc(C#CCNC(N)=O)cc12 | 0.294 | 0.57 | -0.348 | -0.778 | -0.144 | -0.0995 | -0.0287 (inactive) | 0.424 | 0.716 | 0.999 (inactive)
Cc1ccc(S[C@]2(C(=O)NCCN3CCOCC3)CC(=O)N(C3Cc4ccccc4C3)[C@@H]2c2ccc(CO)cc2I)cc1 | 1.47 | 1.33 | -0.0794 | -3.23 | -1.84 | 0.899 | -0.211 (inactive) | -0.993 | -1.02 | 0.842 (inactive)
C=CCC(OC(C)=O)[C@@H]1[C@@H](N(Cc2cc3ccccc3o2)C(=O)c2ccc(C)cc2)c2cc(OCCCO)ccc2N1C(=O)c1ccc2ccccc2n1 (stereo not given in full) | 2.73 | 0.362 | 1.54 | 0.906 | 1.09 | 2.46 | 1.5 (inactive) | 0.648 | 1.19 | 1.66 (inactive)
C=CC[C@]1(C(=O)N2CCCCC2)N=C(c2ccc(OCCCO)cc2)O[C@H]1c1ccccc1N=[N+]=[N-] | -0.871 | 1.65 | -0.715 | -1.56 | -2.55 | 0.654 | 0.866 (inactive) | -1.17 | -0.511 | -1.19 (inactive)
CCN1C(C)=C(C(=O)OC)[C@@H](c2ccccc2)N2C(=O)[C@](O)(C(=O)OC)[C@@H](c3ccccc3)C(C(C)=O)=C12 | 0.158 | 2.15 | -0.473 | 0.244 | -0.918 | 1.35 | 0.982 (inactive) | 0.195 | -0.14 | -0.468 (inactive)
C=C(CCCC)C(=O)CC[C@@H](OC(=O)c1cccnc1)c1cccc(OCCO)c1 | 1.17 | 0.977 | -0.865 | -3.38 | -2.93 | 0.558 | 0.645 (inactive) | -0.721 | -1.68 | 0.468 (inactive)
[N-]=[N+]=NCc1ccccc1C[C@]1(C(=O)N2CCCCC2)N=C(c2ccc(OCCCO)cc2)O[C@H]1c1ccccc1CN=[N+]=[N-] | 0.0482 | 0.628 | -0.503 | -2.92 | -4.22 | 0.675 | -0.539 (inactive) | -1.19 | -1.69 | -0.179 (inactive)
COc1cc2c(cc1OC)CN(C(=O)[C@H]1[C@@H]3C(=O)O[C@@H](c4ccccc4)[C@@H](c4ccccc4)N3[C@@H](c3ccc(O)cc3)[C@]13C(=O)Nc1ccc(C#CC4(O)CCCCCC4)cc13)CC2 | 0.273 | -0.0218 | -0.155 | -0.369 | -0.66 | -1.37 | -0.263 (inactive) | -0.34 | 0.432 | 1.24 (inactive)
CO[C@H]1COC(=O)[C@@H](OCc2ccccc2)C=C[C@H](C)[C@@H](OC)COC(=O)[C@H](OCc2ccccc2)C=C[C@@H]1C | 0.665 | 1.21 | 1.45 | 0.301 | 0.0913 | 1.6 | 0.382 (inactive) | -0.262 | 2.82 | 1.76 (inactive)
CO[C@H]1COC(=O)[C@H](C)NC(=O)CC=C[C@@H](C)[C@H](NS(=O)(=O)c2ccc(C)cc2)COC(=O)[C@@H](OCc2ccccc2)C=C[C@@H]1C | 0.0987 | 0.901 | 0.0331 | -0.31 | 0.102 | 1.04 | 0.315 (inactive) | -0.729 | 1.02 | 0.559 (inactive)
C[N+](C)(C)CCCC[C@@H]1NC(=O)[C@H]2C[C@@H](C(=O)NCc3ccc(F)cc3)[C@@H](c3cccc(OCCO)c3)N2C1=O | 0.191 | 1.01 | -0.676 | -1.04 | 0.366 | 1.79 | 1.06 (inactive) | -0.397 | 0.392 | 0.656 (inactive)
COCCOC(=O)N1C(=O)[C@@]2(c3cc(C#CCNC(N)=O)ccc31)[C@H](c1ccc(OCCO)cc1)N1[C@H](c3ccccc3)[C@H](c3ccccc3)OC(=O)[C@H]1[C@@H]2C(=O)N1CCCCCCC1 | 0.118 | 1.97 | -0.164 | -0.115 | 0.269 | -0.411 | -3.07 (inactive) | -0.659 | -1.11 | 0.643 (inactive)
COC(=O)[C@@]1(Cc2ccc(OC)cc2)[C@H]2c3cc(C(=O)N(C)C)n(Cc4ccc(C)c(F)c4F)c3C[C@H]2CN1C(=O)c1ccccc1 | -1.81 | -0.484 | -1.15 | -1.34 | -1.5 | 0.00937 | -0.589 (inactive) | 0.817 | -1.3 | 1.41 (inactive)
CO[C@@H]1COC(=O)[C@@H]2CCCN2C(=O)CC=C[C@@H](C)[C@H](OC)COC(=O)[C@@H]2CCCN2C(=O)CC=C[C@H]1C | 0.798 | 0.185 | 1.21 | 0.283 | 0.142 | -0.123 | 1.15 (inactive) | -0.695 | 2.22 | 1.82 (inactive)
Cc1ccc(S[C@]2(C(=O)NCCCN(C)C)CC(=O)N(Cc3ccccc3)[C@@H]2c2ccc(CO)cc2I)cc1 | 1.03 | 0.927 | 0.914 | -3.64 | -2.38 | 1.65 | -0.645 (inactive) | -0.643 | -0.822 | 0.0027 (inactive)
CCOC(=O)[C@H]1C/C=C/C[C@H](C(=O)OCC)C(=O)O[C@H]2[C@@H](OC)O[C@H](CO)[C@@H](OC(=O)Nc3ccc(Br)cc3)[C@@H]2OC1=O | -4.47 | -0.34 | -5.12 | -3.28 | -4.16 | -3.44 | 2.89 (inactive) | -0.948 | -1.83 | -7.29 (inactive)
Cc1ccc(N2C(=O)c3ccccc3[C@](C)(C(=O)NCC(C)C)[C@@H]2c2ccc(CO)cc2)nc1 | -0.535 | -0.672 | -0.712 | -0.359 | 0.256 | -0.481 | -0.74 (inactive) | -0.0498 | -0.634 | 0.606 (inactive)
COCCOC(=O)N1C(=O)[C@@]2(c3cc(C#CCC(C(=O)OC)C(=O)OC)ccc31)[C@H](C(=O)N1CCN(c3ncccn3)CC1)[C@H]1C(=O)O[C@H](c3ccccc3)[C@H](c3ccccc3)N1[C@@H]2c1ccc(O)cc1 | 1.65 | -0.287 | 2.17 | 0.613 | -0.188 | 0.88 | 2.64 (inactive) | -0.203 | -0.0423 | 0.0359 (inactive)
C=C(COC)/C(=C/C[C@H](OC(C)=O)c1ccc(OCCO)cc1)c1cnc2ccccc2c1 | 0.373 | 1.18 | -0.141 | -1.53 | 1.07 | 2.07 | 1.2 (inactive) | 0.23 | 0.278 | 0.715 (inactive)
CN1C(=O)C2C=CC(C(O)C3CC=CCC3)N(Nc3ccccc3)C2C1=O (stereo not given) | -0.653 | -1.14 | -0.661 | 0.228 | -1.56 | -0.965 | -0.117 (inactive) | 0.116 | -0.608 | -0.293 (inactive)
COc1cccc([C@@H]2[C@@H](C)CC[C@H]3C(=O)N4[C@H](c5cccc(OC)c5)[C@@H](C)CC[C@H]4C(=O)N23)c1 | 2.04 | 0.512 | 0.761 | 0.656 | 1.34 | 1.51 | 0.891 (inactive) | -0.395 | 1.13 | 1.51 (inactive)
CCCC[C@@H]1C[C@H]1[C@@H](NC(=O)c1cccs1)c1ccc(Cl)cc1 | -1.36 | 1.11 | -1.02 | -0.992 | -2.99 | -1.16 | 0.53 (inactive) | -0.912 | -0.53 | 0.6 (inactive)
